The campaign covered roughly 31,000 sequences. About 1,400 (4.5%) were called active.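 How the source made its calls: active means median seed-adjusted z-score above 1 or below -1; inactive means the rest.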 The entries come from a sample that favours actives as a whole.
Assay: Novel Modifiers of Survival Motor Neuron (SMN) Protein: Gene Identification via Genome-wide siRNA Screen;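 further: luminescence tracks full-length SMN protein made from the SMN2 reporter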
Details: HEK293T SMN2-luciferase reporter, siRNA knockdown, 72 h; actives lie on both sides
In short: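 Each of three siRNAs per gene is reverse-transfected (1 pmol) into reporter HEK293T cells whose luciferase output tracks SMN protein level. After 72 h culture, ONE-Glo luminescence is control-normalized, log10-transformed and MAD-standardized; Common Seed Analysis deprioritizes seed-driven hits.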

Sequence | median seed-adjusted z-score
GCGCAUUACUUUCUAGAAATT against PEX5L | 0.0982 (inactive)
CACUACUAAAAACCUAAAATT against EFHD2 | 0.874 (inactive)
GACCAUACCCAGUACCGAUTT against MYH15 | -0.939 (inactive)
CGAAUCUCAUGUUCAGGAATT against LPA | -0.321 (inactive)
GGAACUCGUGCAUCUCCAATT against CD93 | -0.0879 (inactive)
CCUUUAGCACGGAUAGUUUTT against ACAT2 | 1.25 (active)
GAUGAUUCGUUGGUAUCUATT against GRIA2 | -1.02 (active)
GGACUACAAAGUCGACCAATT against NDUFB10 | -0.39 (inactive)
CUCUAUGAAUAUUGUAUUATT against BUD31 | 0.0554 (inactive)
GGAUCUAAUCUUAGAUGUATT against POLR2H | -2.74 (active)
GAUGACUACUUAGCUCUAATT against FLJ90650 | 0.427 (inactive)
GGUCUAAACUUGAUCCAAATT against CCAR1 | -1.18 (active)
GUGCAUGCAGGAGAAGUCATT against GATA2 | 0.623 (inactive)
AGACCGAACUGGUUUCGCUTT against CDKN2C | -0.0789 (inactive)
CGUCCUAAUCUCAAUCUUATT against CD200 | -0.0135 (inactive)
GAGUCAACAAUGGACAUUUTT against KLHL1 | 0.067 (inactive)
AAACACCGCUGUUCCGUAATT against MED8 | -1.61 (active)
GCAUCCUUACAGCACUGCATT against XRCC3 | 0.332 (inactive)
CUGUGAUUGUAGUAGAUCATT against SLC19A3 | -0.0232 (inactive)
GUGAUGUCAUUAGGCAGAATT against CRIP3 | 1.7 (active)
CCACAGAGGCUAUGCUAAATT against ACE | 0.0874 (inactive)
CCGAGUAGCUGAAAUUGUUTT against BCL2L14 | -0.859 (inactive)

Sequence | median seed-adjusted z-score
GGAAGUUCAUGCCUCUGGATT against UBA7 | 2.41 (active)
CCACCUUCGAUGUUCCCAUTT against HMG20B | 0.231 (inactive)
GAGACUGCACAACACGAUATT against TMEM11 | -0.00121 (inactive)
UGUUGACACUUUUAUCCAATT against ANAPC11 | -0.581 (inactive)
ACUUCAUGAUGGAUAUCCATT against KCNN4 | 0.00864 (inactive)
UGGUGACUCUCAUUUCGCATT against BCAP31 | 0.277 (inactive)
CCUCGAGACUAUACGGUUATT against MED26 | -1.86 (active)
GGCUUUAAGAUCACGCAGATT against SNRPA | -2.09 (active)
AGUUUGUCCUGAAGAAUUATT against PTPN23 | -0.0473 (inactive)
CUACGACUUUUCCAAUAUATT against SLC6A4 | 1.43 (active)
CCCAAUAUGUGCGGAUUAATT against DSC3 | 0.18 (inactive)
GGAGAUUGUUUCACGGAAATT against TBC1D23 | 0.0932 (inactive)
CUACUUCCUUUAUCCCGAUTT against BDH1 | -0.0253 (inactive)
GAAUUCGACCAGUAUUUGATT against SOX7 | -0.387 (inactive)
GCACCUUCGUCCUCAACUUTT against PROC | -0.228 (inactive)
GAGUAAACCUCGAAACCGATT against MAP3K13 | -0.121 (inactive)
GAAGUGUUUGAAUCUCGUATT against AKAP3 | 0.0138 (inactive)
GCAGGUUCCUUAUCUGUCATT against BIRC5 | 0.0236 (inactive)
GCUUUUCCAUUAUAAGGCATT against FOXE1 | -0.316 (inactive)
CGACAAGUUGAAGACCAUATT against CRMP1 | -0.354 (inactive)
ACUCCUCUCUGUUAAUGGATT against LIN7C | 0.021 (inactive)
CCUCAGUUGGAGUUUCUAATT against TBCEL | 0.567 (inactive)

Sequence | median seed-adjusted z-score
GUACCUCAAUUUAAUAUCUTT against UGCGL2 | -0.456 (inactive)
CAUUCGACAUAGAAGAGUUTT against ZNF551 | -0.171 (inactive)
CACUGUCCUUGGGUGAAUATT against ZDHHC20 | -0.936 (inactive)
GACUCAAUGGUUUGCAUUATT against CTDP1 | -2.29 (active)
GGACGGUACUACAGUGUAATT against HDAC8 | 0.835 (inactive)
GGCGAUUAGGAAACAUGAATT against PRKX | 0.0341 (inactive)
GAUCUCAAAUCAGAGUUAATT against ANXA7 | 0.671 (inactive)
CAACCACACUAACGAGAUUTT against GLRX | -0.0561 (inactive)
GAGGAACAGGAAUAACAUUTT against GCG | -1.18 (active)
CCAUUACAGAGGGAGUUCATT against NRBP1 | -1.13 (active)
UACAUAUGCUGGACAGAAATT against SSU72 | -1.64 (active)
GAGCGAAGGUCAUAAUACATT against MORC4 | 0.13 (inactive)
GUCUUUACUCUUCAACUGATT against THBS4 | -0.28 (inactive)
GCCUUAAAAAGCACCAAAATT against ZNF16 | 0 (inactive)
ACAACUUCCUGGUCGCUGATT against GPR62 | 0.0306 (inactive)
CGUCUAAUGCUGCUCCACATT against AGPAT1 | -1.38 (active)
GACCUGGGCAGAUUCCAAATT against MMP9 | -1.15 (active)
GAAGCGGCAUUAGCAGAGATT against ISOC1 | 0.104 (inactive)
AGAUGUCCAGACCAAGAUATT against CREBL1 | -0.348 (inactive)
GCAUGCCCAUGAACAAAAATT against B3GNT1 | 0.0931 (inactive)
AGGUGAAUAUUGACCACUUTT against RGS5 | 0 (inactive)
CCCUCCAUGGAAUAGAAUATT against FCER1A | -0.0293 (inactive)

Sequence | median seed-adjusted z-score
GCGGGAGCAUUAUCUCAAATT against ZNF341 | 0.356 (inactive)
GGAUGCGUUUUCUGACAAATT against GPR149 | -0.186 (inactive)
CCCACUAAAUUUUCGGAAATT against ATAD2 | -0.246 (inactive)
GAGUUUAAGCGCAAGCAUATT against HSPA8 | 0.462 (inactive)
GGACUCUACCUGACAGAAATT against CAPN13 | 0.208 (inactive)
GCUCCAUCCUUAUUCAACATT against ZIK1 | -0.0627 (inactive)
GAAAAUGACGGUUAUAAGATT against PMM2 | 0.448 (inactive)
UGCUCUACAUCAACCCUGATT against FSHR | -0.462 (inactive)
GGAGAAUGCAAUCCGCUUATT against SVIL | 0.0852 (inactive)
GGCUAACAAUUUGUCCAGUTT against SEC22B | -0.106 (inactive)
GCAUUUCUUGGGUUGGUGATT against GABPA | 1.43 (active)
CGGUAUAAUCGGAAUCGGATT against MKI67IP | 0.426 (inactive)
GAAUAUCGGCAGAGAGAUATT against RNF12 | 0.29 (inactive)
CAUCUUAAGUGUUUUACAUTT against LMO4 | -0.067 (inactive)
GUGUAUCUAUGGAAGAGCATT against PSMD4 | 1.46 (active)
GGGACUUCAUGUUCGAGCATT against DNAI2 | 0.12 (inactive)
CAAACGAGGUGAACGAUGATT against PYGO1 | -1.23 (active)
GCAGUUUCUUAACCACGUUTT against IFI16 | -0.0178 (inactive)
GCAAUUUCUUGUUUCGUUATT against SLC9A6 | -0.0831 (inactive)
CAGUAGAUGUGGAAAAGGATT against PTK2B | 1.71 (active)
GCAAGGUUCCUAGCGUGUATT against VCAM1 | 0.19 (inactive)
GACCUGAUGUGGAAGCAGATT against QDPR | -0.734 (inactive)

Sequence | median seed-adjusted z-score
CAGAAGACCUGGUGCCCUATT against SPI1 | 0.384 (inactive)
GCUCAUUCCAGGUCAAUCATT against MLL3 | -0.248 (inactive)
CCGGCUACCUGAUCGUGUATT against PITPNM1 | -0.203 (inactive)
CGACAAUAUUCCUUGAUGATT against CTGLF1 | 0.0231 (inactive)
GGCUUAUGGAGGACCCUAUTT against NCOR1 | 0.0767 (inactive)
CAACGGCUUCUGUCAUUUATT against SUCLG1 | -0.63 (inactive)
GAAGGAAGAUGGUAAGGGATT against IL6ST | -0.518 (inactive)
GAAACCCUAUUACGAUGAATT against SOX30 | -0.167 (inactive)
GGCGAACAGUUCUACAUGUTT against IFT57 | -1.1 (active)
CGGUCAUUUCGUCGAGAUATT against HSF5 | 0.369 (inactive)
GGACCGCAGCAAUGACAUUTT against SH3KBP1 | -0.34 (inactive)
CGACGAUUCGUGCUUAAUATT against MYO5C | 0 (inactive)
CCUUCAAGCUGCAGACUAATT against THBS4 | -0.28 (inactive)
GCCUUUAUGUCAUCCUCAATT against ZNF626 | 0.185 (inactive)
GCAGCAUACAGGAAUACCATT against ATRNL1 | -0.142 (inactive)
CAAGAUGCUGGAUAAGGAATT against GYS1 | 0.874 (inactive)
GCUGGAAUCUAACAAUAGATT against ROCK2 | -0.149 (inactive)
GAACUCAUCAAAAUGCACATT against KLF15 | -0.45 (inactive)
GAGGCAGUCUUAAAAUGGATT against RAB32 | -0.112 (inactive)
GCAAAUUGAUGAACCGGUUTT against CEP135 | -0.2 (inactive)

— PubChem BioAssay AID1347426 (Functional Genomics Laboratory (NCATS/FGL), 2020)
